# Measured values from publication PMC7862700, “An all-to-all approach to the identification of sequence-specific readers for epigenetic DNA modifications on cytosine”.
# Experiments:
# Experiment in all cases: DAPPL (digital affinity profiling via proximity ligation, sequencing); 10 mM Tris-HCl pH 7.5, 50 mM NaCl, 1 mM DTT, 4% glycerol, room temperature, 30 min; GST-TFs on glutathione beads, 16-mer random dsDNA library, 0.1% formaldehyde crosslink after washing; high values mean tight binding
# [1] = target: T1, FEV (Homo sapiens, UniProt Q99581 1-238); conditions: protein: recombinant; tags: N-terminal GST; dsDNA, one strand shown
# T1 sequence: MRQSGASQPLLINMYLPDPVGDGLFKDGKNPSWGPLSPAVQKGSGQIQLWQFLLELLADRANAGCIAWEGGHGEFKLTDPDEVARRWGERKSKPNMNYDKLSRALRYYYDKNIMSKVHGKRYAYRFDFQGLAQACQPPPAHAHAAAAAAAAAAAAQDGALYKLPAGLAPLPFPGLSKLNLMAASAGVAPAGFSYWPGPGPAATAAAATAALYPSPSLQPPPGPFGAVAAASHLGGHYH
# How it was run: (§1)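 Binding signal is given per hexamer as its read frequency for a factor divided by its frequency in the tag-only sample. GST-fused human transcription factors were expressed in yeast, captured on glutathione beads, barcoded with DNA and pooled with that sample, then incubated with 200 nmole of a 16-mer random double-stranded DNA library in Tris/NaCl/DTT/glycerol buffer for 30 min at room temperature. The pools were then washed, crosslinked, proximity-ligated, amplified by PCR and sequenced on an Illumina NextSeq500.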
# [2] = target: ETV5 (Homo sapiens, UniProt P41161 1-510); conditions: protein: recombinant; tags: N-terminal GST; dsDNA, one strand shown
# ETV5, sequence (P41161 whole entry): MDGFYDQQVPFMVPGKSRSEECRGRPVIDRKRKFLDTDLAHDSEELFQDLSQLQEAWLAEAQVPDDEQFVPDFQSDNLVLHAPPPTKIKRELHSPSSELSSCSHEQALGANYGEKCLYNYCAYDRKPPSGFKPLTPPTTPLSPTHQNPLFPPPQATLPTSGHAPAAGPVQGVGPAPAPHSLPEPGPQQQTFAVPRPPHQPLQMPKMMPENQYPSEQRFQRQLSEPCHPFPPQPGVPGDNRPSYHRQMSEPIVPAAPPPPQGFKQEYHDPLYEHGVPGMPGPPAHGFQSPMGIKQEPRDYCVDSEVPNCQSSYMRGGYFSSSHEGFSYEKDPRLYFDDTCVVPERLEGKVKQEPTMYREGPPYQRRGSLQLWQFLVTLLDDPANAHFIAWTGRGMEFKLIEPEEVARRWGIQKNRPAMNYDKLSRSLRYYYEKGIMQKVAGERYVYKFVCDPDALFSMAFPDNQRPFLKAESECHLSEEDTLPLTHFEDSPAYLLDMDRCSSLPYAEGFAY
# How it was run: as §1
# [3] = target: HSF1 (Homo sapiens, UniProt Q00613 1-529); conditions: protein: recombinant; tags: N-terminal GST; chain copies: 3; dsDNA, one strand shown
# HSF1, sequence (Q00613 whole entry): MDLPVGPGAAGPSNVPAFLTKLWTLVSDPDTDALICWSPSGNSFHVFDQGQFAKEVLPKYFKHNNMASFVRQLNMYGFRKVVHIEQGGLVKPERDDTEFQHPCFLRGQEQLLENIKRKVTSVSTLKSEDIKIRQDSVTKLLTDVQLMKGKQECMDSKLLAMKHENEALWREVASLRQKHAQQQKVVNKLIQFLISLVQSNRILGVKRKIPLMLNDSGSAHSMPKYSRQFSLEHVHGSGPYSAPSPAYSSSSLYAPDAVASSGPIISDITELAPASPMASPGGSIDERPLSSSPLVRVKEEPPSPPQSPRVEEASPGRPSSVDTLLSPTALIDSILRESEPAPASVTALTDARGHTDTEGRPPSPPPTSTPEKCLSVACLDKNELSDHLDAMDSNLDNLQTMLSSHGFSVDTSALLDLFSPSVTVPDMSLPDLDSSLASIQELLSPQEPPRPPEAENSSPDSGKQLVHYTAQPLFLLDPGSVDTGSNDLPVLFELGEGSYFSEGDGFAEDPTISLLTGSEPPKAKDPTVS
# How it was run: as §1
# [4] = target: T2, SPIC (Homo sapiens, UniProt Q8N5J4 1-248); conditions: protein: recombinant; tags: N-terminal GST; dsDNA, one strand shown
# T2 sequence: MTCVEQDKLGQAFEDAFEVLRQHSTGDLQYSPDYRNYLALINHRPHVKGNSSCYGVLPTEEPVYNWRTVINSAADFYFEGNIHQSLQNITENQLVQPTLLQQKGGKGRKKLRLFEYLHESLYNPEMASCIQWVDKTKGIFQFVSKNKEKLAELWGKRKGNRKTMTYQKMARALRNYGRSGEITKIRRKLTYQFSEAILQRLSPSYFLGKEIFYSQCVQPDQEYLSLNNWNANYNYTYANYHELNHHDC
# How it was run: as §1
# [5] = target: ELF4 (Homo sapiens, UniProt Q99607 1-663); conditions: protein: recombinant; tags: N-terminal GST; dsDNA, one strand shown
# ELF4, sequence (Q99607 whole entry): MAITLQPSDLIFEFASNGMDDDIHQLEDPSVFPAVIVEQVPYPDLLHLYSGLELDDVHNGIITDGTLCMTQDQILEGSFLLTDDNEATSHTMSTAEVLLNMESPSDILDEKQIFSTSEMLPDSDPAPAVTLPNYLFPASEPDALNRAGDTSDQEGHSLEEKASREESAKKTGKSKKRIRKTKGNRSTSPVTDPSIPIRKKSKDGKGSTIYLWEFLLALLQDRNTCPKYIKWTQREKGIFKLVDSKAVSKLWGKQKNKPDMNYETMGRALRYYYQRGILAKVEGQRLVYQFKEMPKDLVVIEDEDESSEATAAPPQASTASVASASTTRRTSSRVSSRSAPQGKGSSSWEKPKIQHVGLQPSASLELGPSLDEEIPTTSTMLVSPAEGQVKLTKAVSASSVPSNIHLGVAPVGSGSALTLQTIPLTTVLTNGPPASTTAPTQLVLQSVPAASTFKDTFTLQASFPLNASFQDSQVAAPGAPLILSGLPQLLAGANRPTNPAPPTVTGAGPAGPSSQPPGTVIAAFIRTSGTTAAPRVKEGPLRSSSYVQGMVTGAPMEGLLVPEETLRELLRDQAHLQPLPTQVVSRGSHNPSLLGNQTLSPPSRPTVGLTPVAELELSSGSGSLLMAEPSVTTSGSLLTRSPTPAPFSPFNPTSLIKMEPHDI
# How it was run: as §1
# [6] = target: T3, ELK4 (Homo sapiens, UniProt P28324-2 1-405); conditions: protein: recombinant; tags: N-terminal GST; dsDNA, one strand shown
# T3 sequence: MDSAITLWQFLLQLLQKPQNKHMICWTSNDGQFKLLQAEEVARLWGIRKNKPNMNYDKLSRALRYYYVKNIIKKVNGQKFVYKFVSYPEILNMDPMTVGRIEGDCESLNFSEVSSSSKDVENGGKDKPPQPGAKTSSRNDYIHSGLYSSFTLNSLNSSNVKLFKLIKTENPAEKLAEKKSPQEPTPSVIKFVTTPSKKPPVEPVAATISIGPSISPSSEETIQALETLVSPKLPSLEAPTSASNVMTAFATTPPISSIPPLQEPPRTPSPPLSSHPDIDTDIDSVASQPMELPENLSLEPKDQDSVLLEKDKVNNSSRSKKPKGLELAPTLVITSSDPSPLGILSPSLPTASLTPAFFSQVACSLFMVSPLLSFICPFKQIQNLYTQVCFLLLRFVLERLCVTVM
# How it was run: as §1
# [7] = target: T4, ETV2 (Homo sapiens, UniProt O00321 1-342); conditions: protein: recombinant; tags: N-terminal GST; dsDNA, one strand shown
# T4 sequence: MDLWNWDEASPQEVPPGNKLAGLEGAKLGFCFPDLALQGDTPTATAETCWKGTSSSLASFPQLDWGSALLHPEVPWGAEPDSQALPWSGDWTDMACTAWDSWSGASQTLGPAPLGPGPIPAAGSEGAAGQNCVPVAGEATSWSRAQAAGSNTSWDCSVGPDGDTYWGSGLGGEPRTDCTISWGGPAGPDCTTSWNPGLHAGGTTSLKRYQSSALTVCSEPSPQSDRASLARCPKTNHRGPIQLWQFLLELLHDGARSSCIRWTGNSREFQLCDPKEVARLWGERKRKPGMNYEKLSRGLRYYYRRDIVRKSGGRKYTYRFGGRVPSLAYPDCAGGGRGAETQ
# How it was run: as §1
# [8] = target: T5, ELF3 (Homo sapiens, UniProt P78545 1-371); conditions: protein: recombinant; tags: N-terminal GST; dsDNA, one strand shown
# T5 sequence: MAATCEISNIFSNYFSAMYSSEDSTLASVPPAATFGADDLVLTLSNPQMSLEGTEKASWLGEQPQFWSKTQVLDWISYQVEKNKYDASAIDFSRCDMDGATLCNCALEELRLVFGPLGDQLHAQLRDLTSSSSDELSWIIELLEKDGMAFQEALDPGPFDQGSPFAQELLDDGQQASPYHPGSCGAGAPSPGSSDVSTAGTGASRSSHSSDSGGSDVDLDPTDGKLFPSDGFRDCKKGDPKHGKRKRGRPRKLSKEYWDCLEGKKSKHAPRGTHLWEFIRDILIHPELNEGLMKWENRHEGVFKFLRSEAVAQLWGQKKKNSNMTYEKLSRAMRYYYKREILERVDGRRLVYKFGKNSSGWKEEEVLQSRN
# How it was run: as §1
# [9] = target: CRX (Homo sapiens, UniProt O43186 1-299); conditions: protein: recombinant; tags: N-terminal GST; dsDNA, one strand shown
# CRX, sequence (O43186 whole entry): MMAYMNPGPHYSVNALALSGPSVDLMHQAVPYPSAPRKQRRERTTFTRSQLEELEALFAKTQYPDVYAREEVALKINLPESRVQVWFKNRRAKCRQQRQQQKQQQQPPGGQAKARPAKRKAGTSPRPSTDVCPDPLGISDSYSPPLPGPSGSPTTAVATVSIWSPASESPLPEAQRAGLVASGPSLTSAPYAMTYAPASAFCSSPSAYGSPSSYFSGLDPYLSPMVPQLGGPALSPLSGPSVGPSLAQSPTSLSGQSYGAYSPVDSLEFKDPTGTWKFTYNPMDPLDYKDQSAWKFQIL
# How it was run: as §1
# [10] = target: ETV1 (Homo sapiens, UniProt P50549 1-477); conditions: protein: recombinant; tags: N-terminal GST; dsDNA, one strand shown
# ETV1, sequence (P50549 whole entry): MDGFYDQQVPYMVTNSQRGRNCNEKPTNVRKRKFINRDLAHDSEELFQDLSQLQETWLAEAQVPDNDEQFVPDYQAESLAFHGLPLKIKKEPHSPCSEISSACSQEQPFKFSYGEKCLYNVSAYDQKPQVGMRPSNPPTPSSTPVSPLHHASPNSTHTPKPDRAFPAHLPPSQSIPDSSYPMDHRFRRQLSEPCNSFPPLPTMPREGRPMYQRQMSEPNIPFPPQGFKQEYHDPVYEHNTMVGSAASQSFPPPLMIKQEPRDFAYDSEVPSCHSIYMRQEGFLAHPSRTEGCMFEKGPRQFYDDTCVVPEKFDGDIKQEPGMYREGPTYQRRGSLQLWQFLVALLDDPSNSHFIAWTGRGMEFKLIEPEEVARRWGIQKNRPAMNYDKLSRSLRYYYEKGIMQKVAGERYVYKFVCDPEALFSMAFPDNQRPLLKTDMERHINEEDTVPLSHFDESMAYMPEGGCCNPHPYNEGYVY
# How it was run: as §1
# [11] = target: T6, ERF (Homo sapiens, UniProt P50548 1-548); conditions: protein: recombinant; tags: N-terminal GST; dsDNA, one strand shown
# T6 sequence: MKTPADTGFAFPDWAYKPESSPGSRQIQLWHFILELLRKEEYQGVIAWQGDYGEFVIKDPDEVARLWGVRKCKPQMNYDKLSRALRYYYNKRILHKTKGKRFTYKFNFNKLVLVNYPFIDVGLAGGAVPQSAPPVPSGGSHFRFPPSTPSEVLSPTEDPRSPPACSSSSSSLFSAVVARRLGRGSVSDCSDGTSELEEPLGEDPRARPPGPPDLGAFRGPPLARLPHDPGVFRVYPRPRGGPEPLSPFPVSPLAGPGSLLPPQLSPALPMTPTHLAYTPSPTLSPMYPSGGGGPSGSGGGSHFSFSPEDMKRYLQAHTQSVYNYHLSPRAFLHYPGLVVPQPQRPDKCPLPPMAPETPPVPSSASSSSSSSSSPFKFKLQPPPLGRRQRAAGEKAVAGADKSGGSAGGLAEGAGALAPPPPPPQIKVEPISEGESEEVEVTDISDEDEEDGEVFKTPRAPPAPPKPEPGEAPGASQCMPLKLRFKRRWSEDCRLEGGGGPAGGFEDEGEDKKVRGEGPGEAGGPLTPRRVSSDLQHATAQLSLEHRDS
# How it was run: as §1
# [12] = target: T7, ETV3L (Homo sapiens, UniProt Q6ZN32 1-361); conditions: protein: recombinant; tags: N-terminal GST; dsDNA, one strand shown
# T7 sequence: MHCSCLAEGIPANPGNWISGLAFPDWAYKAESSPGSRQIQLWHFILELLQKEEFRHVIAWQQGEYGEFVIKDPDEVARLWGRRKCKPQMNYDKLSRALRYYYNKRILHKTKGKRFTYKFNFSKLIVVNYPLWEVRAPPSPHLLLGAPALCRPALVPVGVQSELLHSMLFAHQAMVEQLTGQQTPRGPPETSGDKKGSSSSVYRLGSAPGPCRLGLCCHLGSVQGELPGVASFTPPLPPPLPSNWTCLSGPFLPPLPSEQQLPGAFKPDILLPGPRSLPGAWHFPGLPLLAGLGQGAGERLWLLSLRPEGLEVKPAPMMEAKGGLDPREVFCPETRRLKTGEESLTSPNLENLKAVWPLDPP
# How it was run: as §1
# [13] = target: T8, ETS2 (Homo sapiens, UniProt P15036 1-469); conditions: protein: recombinant; tags: N-terminal GST; dsDNA, one strand shown
# T8 sequence: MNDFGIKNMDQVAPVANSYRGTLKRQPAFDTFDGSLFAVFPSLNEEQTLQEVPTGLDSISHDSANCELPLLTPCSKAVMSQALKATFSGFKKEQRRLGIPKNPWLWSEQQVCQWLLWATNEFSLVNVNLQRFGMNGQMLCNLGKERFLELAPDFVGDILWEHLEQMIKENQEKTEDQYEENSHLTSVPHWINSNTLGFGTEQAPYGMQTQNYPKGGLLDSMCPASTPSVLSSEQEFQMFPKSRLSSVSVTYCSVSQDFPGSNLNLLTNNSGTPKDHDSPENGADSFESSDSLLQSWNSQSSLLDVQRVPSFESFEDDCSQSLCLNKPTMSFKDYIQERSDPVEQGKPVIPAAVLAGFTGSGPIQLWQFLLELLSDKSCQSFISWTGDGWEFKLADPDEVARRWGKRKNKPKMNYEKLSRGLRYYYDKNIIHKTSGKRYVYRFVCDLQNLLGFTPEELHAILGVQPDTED
# How it was run: as §1
# [14] = target: T9, SPDEF (Homo sapiens, UniProt O95238 1-335); conditions: protein: recombinant; tags: N-terminal GST; dsDNA, one strand shown
# T9 sequence: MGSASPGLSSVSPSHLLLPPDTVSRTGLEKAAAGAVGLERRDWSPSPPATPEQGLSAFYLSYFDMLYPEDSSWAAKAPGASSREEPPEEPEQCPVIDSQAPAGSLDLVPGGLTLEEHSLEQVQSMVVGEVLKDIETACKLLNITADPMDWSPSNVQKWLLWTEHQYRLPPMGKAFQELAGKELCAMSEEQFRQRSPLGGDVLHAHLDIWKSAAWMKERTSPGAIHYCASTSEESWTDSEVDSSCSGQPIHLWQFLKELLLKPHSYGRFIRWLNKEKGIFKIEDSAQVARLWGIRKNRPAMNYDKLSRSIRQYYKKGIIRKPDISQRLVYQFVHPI
# How it was run: as §1
# [15] = target: T10, ETV7 (Homo sapiens, UniProt Q9Y603 1-341); conditions: protein: recombinant; tags: N-terminal GST; dsDNA, one strand shown
# T10 sequence: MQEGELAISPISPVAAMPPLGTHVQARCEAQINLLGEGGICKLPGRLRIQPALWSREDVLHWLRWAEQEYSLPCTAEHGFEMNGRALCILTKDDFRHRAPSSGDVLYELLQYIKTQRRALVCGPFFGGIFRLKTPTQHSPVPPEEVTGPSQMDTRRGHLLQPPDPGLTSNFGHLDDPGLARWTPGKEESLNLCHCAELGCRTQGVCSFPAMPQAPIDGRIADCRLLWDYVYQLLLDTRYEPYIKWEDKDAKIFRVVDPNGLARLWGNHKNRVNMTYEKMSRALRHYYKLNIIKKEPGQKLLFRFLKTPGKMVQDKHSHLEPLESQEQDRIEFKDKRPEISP
# How it was run: as §1
# [16] = target: T11, ELF5 (Homo sapiens, UniProt Q9UKW6-2 1-255); conditions: protein: recombinant; tags: N-terminal GST; dsDNA, one strand shown
# T11 sequence: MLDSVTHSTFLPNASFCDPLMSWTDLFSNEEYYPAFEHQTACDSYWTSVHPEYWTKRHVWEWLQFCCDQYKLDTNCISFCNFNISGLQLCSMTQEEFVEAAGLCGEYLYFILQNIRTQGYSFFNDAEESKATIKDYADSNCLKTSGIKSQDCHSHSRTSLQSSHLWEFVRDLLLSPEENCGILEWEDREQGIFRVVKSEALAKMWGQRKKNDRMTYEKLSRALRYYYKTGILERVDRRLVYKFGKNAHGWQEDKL
# How it was run: as §1
# [17] = target: T12, ETV3 (Homo sapiens, UniProt P41162-2 1-143); conditions: protein: recombinant; tags: N-terminal GST; dsDNA, one strand shown
# T12 sequence: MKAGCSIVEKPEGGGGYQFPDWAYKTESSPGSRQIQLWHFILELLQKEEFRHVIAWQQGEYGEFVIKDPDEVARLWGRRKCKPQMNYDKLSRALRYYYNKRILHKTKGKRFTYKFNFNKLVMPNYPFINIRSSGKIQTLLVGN
# How it was run: as §1
# [18] = target: ETV6 (Homo sapiens, UniProt P41212 1-452); conditions: protein: recombinant; tags: N-terminal GST; dsDNA, one strand shown
# ETV6, sequence (P41212 whole entry): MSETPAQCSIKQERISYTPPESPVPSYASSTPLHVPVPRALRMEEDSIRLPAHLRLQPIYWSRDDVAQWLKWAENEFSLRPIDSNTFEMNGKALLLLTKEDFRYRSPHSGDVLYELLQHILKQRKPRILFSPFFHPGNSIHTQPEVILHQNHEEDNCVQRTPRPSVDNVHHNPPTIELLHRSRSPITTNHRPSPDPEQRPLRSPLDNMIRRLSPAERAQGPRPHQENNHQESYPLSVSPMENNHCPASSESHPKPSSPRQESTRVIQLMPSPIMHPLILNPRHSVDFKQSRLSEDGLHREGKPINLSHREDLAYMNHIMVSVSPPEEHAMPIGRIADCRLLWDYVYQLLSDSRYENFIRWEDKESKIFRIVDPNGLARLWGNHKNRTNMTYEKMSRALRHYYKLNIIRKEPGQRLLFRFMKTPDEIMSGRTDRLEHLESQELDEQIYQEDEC
# How it was run: as §1
sequence,measurement,setting,value
CTAAGT,binding signal,[1],"1.13 fold enrichment (6-mer frequency, TF over GST control)"
same,binding signal,[2],"1.18 fold enrichment (6-mer frequency, TF over GST control)"
same,binding signal,[3],"1.3 fold enrichment (6-mer frequency, TF over GST control)"
same,binding signal,[4],"1.24 fold enrichment (6-mer frequency, TF over GST control)"
same,binding signal,[5],"1.24 fold enrichment (6-mer frequency, TF over GST control)"
same,binding signal,[6],"1.13 fold enrichment (6-mer frequency, TF over GST control)"
same,binding signal,[7],"1.24 fold enrichment (6-mer frequency, TF over GST control)"
same,binding signal,[8],"1.02 fold enrichment (6-mer frequency, TF over GST control)"
same,binding signal,[9],"1.8 fold enrichment (6-mer frequency, TF over GST control)"
same,binding signal,[10],"1.18 fold enrichment (6-mer frequency, TF over GST control)"
same,binding signal,[11],"1.13 fold enrichment (6-mer frequency, TF over GST control)"
same,binding signal,[12],"1.33 fold enrichment (6-mer frequency, TF over GST control)"
same,binding signal,[13],"1.23 fold enrichment (6-mer frequency, TF over GST control)"
same,binding signal,[14],"1.3 fold enrichment (6-mer frequency, TF over GST control)"
same,binding signal,[15],"1.29 fold enrichment (6-mer frequency, TF over GST control)"
same,binding signal,[16],"1.17 fold enrichment (6-mer frequency, TF over GST control)"
same,binding signal,[17],"1.21 fold enrichment (6-mer frequency, TF over GST control)"
same,binding signal,[18],"1.27 fold enrichment (6-mer frequency, TF over GST control)"
